We go through eight compounds from PubChem BioAssay (NCI).

SMILES strings stand for the structures. This is part of a sample that, as a whole, favours compounds with a hit. Of some 83,000 tested, about 20% had one in any assay.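 Cell lines were cultured in 96-well plates, exposed to a single compound concentration, and assessed for percent growth 48 hours later.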 A number with no mark means an inactive call. Activity calls are given as the source filed them. Rule for the calls: active = growth percent below 10; inactive = the rest.

Test systems include HCT-15 colon; HT29 colon; SNB-75 CNS; U251 CNS; PC-3 prostate; SK-MEL-5 melanoma; UACC-62 melanoma; LOX IMVI melanoma; SK-MEL-28 melanoma; SK-MEL-2 melanoma; EKVX NSCLC; SN12C renal; UO-31 renal; TK-10 renal; ACHN renal; CAKI-1 renal; A498 renal; CCRF-CEM leukemia; MOLT-4 leukemia.
What all share (assay): NCI-60 one-dose screen, 48 h (100 = growth as untreated, 0 = no growth, -100 = all killed)
Holding throughout (conditions): 10 µM unless noted

For the compound `O=C1Nc2ccccc2/C1=C/c1nc2ccccc2c(=O)[nH]1`, the growth in the assay on HCT-15 colon was 72.6%; in the assay with HT29 colon, 105%; in the assay with SNB-75 CNS it was 88.9%; in the assay with U251 CNS it was 96.3%; in the assay with PC-3 prostate, 77.7%; with SK-MEL-5 melanoma, 94.4%. The growth was 96.1% in the assay on UACC-62 melanoma; 82.1% in the assay with LOX IMVI melanoma; 109% in the assay with SK-MEL-28 melanoma; 103% in the assay with SK-MEL-2 melanoma; 80.6% in the assay on EKVX NSCLC; 89.5% with SN12C renal. The growth was 64.4% in the assay on UO-31 renal; 181% with TK-10 renal; 91.9% with ACHN renal; 84.2% with CAKI-1 renal; 102% in the assay with A498 renal; 55.8% in the assay on CCRF-CEM leukemia.
In the case of `O=C(c1ccccc1)c1ccc(C2CCCCC2)cc1`, the growth in the assay on HCT-15 colon is 91.5%; with HT29 colon, 91.5%; in the assay with SNB-75 CNS, 97.5%; with U251 CNS, 88.9%; with PC-3 prostate, 103%; in the assay with SK-MEL-5 melanoma, 96.6%. For the same compound, the growth with UACC-62 melanoma is 86.8%; in the assay on LOX IMVI melanoma, 94.6%; in the assay with SK-MEL-28 melanoma, 103%; in the assay on SK-MEL-2 melanoma, 110%; in the assay with EKVX NSCLC, 81.9%; in the assay with SN12C renal, 90.7%. Also, the growth is 98.2% in the assay on UO-31 renal; 81.5% with TK-10 renal; 97.1% in the assay with ACHN renal; 82.2% in the assay with CAKI-1 renal; 96.2% with CCRF-CEM leukemia; 104% in the assay with MOLT-4 leukemia.
For `Nc1cnc(C(=O)NNc2nc3cc(F)ccc3n3cccc23)cn1`, the growth in the assay with HCT-15 colon is 24.8%; in the assay with HT29 colon, 35%; in the assay with SNB-75 CNS it was 87.2%; in the assay on U251 CNS it was 36.7%; in the assay on PC-3 prostate it was 47.2%; in the assay on SK-MEL-5 melanoma, 34.5%. The growth with UACC-62 melanoma is 22.7%; with LOX IMVI melanoma, 22%; in the assay on SK-MEL-28 melanoma, 40%; in the assay on SK-MEL-2 melanoma it was 75%; in the assay with EKVX NSCLC it was 26.2%; in the assay with SN12C renal it was 46.6%. For the same compound, the growth in the assay with UO-31 renal is 8.25% (active); in the assay on TK-10 renal, 51.3%; in the assay with ACHN renal it was 12.9%; in the assay on CAKI-1 renal it was 29.5%; in the assay on A498 renal, 44.7%; in the assay with CCRF-CEM leukemia, 21.4%. Besides, the growth in the assay with MOLT-4 leukemia is 19%.
On to `O=C(O)CCN1C(=O)/C(=C/C(Cl)=C/c2ccccc2)SC1=S`, for which the growth in the assay with HCT-15 colon is -50.3% (active); in the assay with HT29 colon, 10.1%; in the assay with SNB-75 CNS, 13.2%; in the assay on PC-3 prostate, 47%; with SK-MEL-5 melanoma it was 38.9%; in the assay on UACC-62 melanoma, 16.1%. The growth in the assay on LOX IMVI melanoma was -32.4% (active); in the assay on SK-MEL-28 melanoma, 13.9%; in the assay with SK-MEL-2 melanoma it was 43.7%; in the assay on EKVX NSCLC, 39.1%; with SN12C renal, 11.9%; in the assay with UO-31 renal, 35.8%. Further, the growth with TK-10 renal is 49.7%; in the assay with ACHN renal it was -65.3% (active); with CAKI-1 renal it was 23.8%; with A498 renal, 43.5%; in the assay with CCRF-CEM leukemia, 1.73% (active); in the assay with MOLT-4 leukemia, 10.6%.
In the case of `COC(=O)[C@@H](CCCCNC(=O)[C@]12CCC(C)(C)C[C@@H]1C1=CC[C@@H]3[C@@]4(C)C/C(=C/c5ccco5)C(=O)C(C)(C)[C@@H]4CC[C@@]3(C)[C@]1(C)CC2)NC(=O)[C@]12CCC(C)(C)C[C@@H]1C1=CC[C@@H]3[C@@]4(C)C/C(=C/c5ccco5)C(=O)C(C)(C)[C@@H]4CC[C@@]3(C)[C@]1(C)CC2`, the growth was 103% with HCT-15 colon; 112% with HT29 colon; 106% in the assay with SNB-75 CNS; 90.3% with PC-3 prostate; 97.5% in the assay on SK-MEL-5 melanoma; 97.8% in the assay with UACC-62 melanoma. Moreover, the growth is 107% in the assay with LOX IMVI melanoma; 107% with SK-MEL-28 melanoma; 108% in the assay with SK-MEL-2 melanoma; 105% in the assay with EKVX NSCLC; 98.7% with SN12C renal; 79.2% with UO-31 renal. Besides, the growth is 102% with TK-10 renal; 107% with ACHN renal; 98.5% in the assay on CAKI-1 renal; 116% with A498 renal; 99.3% with CCRF-CEM leukemia; 97% in the assay on MOLT-4 leukemia.
For `N#C/C(=C\c1c(-c2ccccc2)[nH]c2ccccc12)C(N)=O`, the growth is 56.4% in the assay with HCT-15 colon; 67.4% in the assay on HT29 colon; 32.5% in the assay with SNB-75 CNS; 79.6% with U251 CNS; 69.8% in the assay with PC-3 prostate; 64.7% in the assay with SK-MEL-5 melanoma. Moreover, the growth in the assay with UACC-62 melanoma was 58.9%; in the assay on LOX IMVI melanoma it was 76.2%; with SK-MEL-28 melanoma, 97.6%; in the assay with SK-MEL-2 melanoma, 111%; in the assay on EKVX NSCLC it was 83.7%; with SN12C renal, 94.2%. Also, the growth is 93.4% in the assay with UO-31 renal; 124% with TK-10 renal; 88.8% in the assay on ACHN renal; 63.2% in the assay on CAKI-1 renal; 73.7% with A498 renal; 66.1% with CCRF-CEM leukemia. Also, the growth in the assay on MOLT-4 leukemia is 61.6%.
As to `Nc1c(C(=O)Nc2ccncc2)sc2nc3c(cc12)C(O)CCC3` (configuration not stated), the growth in the assay on HCT-15 colon is 86.3%; in the assay on HT29 colon, 85.4%; with SNB-75 CNS, 105%; in the assay on U251 CNS, 91.6%; in the assay with PC-3 prostate, 94.6%; with SK-MEL-5 melanoma it was 92.4%. Also, the growth was 80% with UACC-62 melanoma; 105% in the assay on LOX IMVI melanoma; 85.5% in the assay on SK-MEL-28 melanoma; 97.4% in the assay on SK-MEL-2 melanoma; 99.9% in the assay on EKVX NSCLC; 96.3% in the assay with SN12C renal. Besides, the growth is 81.8% in the assay on UO-31 renal; 91% with TK-10 renal; 96.4% with ACHN renal; 99.6% in the assay on CAKI-1 renal; 112% in the assay with A498 renal; 94.6% in the assay with CCRF-CEM leukemia.
For the compound `C=C(C)[C@@H]1CC[C@]2(C(=O)O)CC[C@]3(C)[C@H](CC[C@@H]4[C@@]5(C)CCC(NC(=O)c6cccc(OC(C)=O)c6OC(C)=O)C(C)(C)[C@@H]5CC[C@]43C)[C@@H]12` (some centres not stated), the growth was 6.94% (active) in the assay on HCT-15 colon; 8.01% (active) in the assay on HT29 colon; 12.5% with SNB-75 CNS; 9.78% (active) in the assay on U251 CNS; 17.6% in the assay with PC-3 prostate; -81.7% (active) with SK-MEL-5 melanoma. The growth with UACC-62 melanoma was -38.3% (active); in the assay with LOX IMVI melanoma it was -74.1% (active); with SK-MEL-28 melanoma it was 12%; in the assay with SK-MEL-2 melanoma, 14.9%; in the assay on EKVX NSCLC, 2.51% (active); in the assay on SN12C renal, 12.5%. Moreover, the growth with UO-31 renal is -39% (active); in the assay with TK-10 renal, 19.7%; in the assay with ACHN renal it was 3.98% (active); in the assay on CAKI-1 renal it was 3.74% (active); with A498 renal, -21.9% (active); in the assay on CCRF-CEM leukemia it was 10.4%. Further, the growth with MOLT-4 leukemia is 8.43% (active).
